26 molecules from PubChem BioAssay (Tox21) can be followed below.

A short description of test [1]: qHTS assay for small molecule agonists of the p53 signaling pathway (AID 651631; calls by dose curve; further: nearly all actives have a fitted effect of over 15% in size; further: potency means the concentration at half of the fitted maximal effect). The procedure, abridged:
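HCT-116 cells carrying a beta-lactamase reporter under p53 response elements were dosed with compound for 16 h at 37 °C. LiveBLAzer B/G FRET substrate was then added for 2 h at room temperature, and fluorescence intensity was read to detect pathway agonism.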
(In general: Quantitative high-throughput screening tests each substance at several concentrations.)

A short description of test [2]: qHTS assay for small molecules that induce genotoxicity in human embryonic kidney cells expressing luciferase-tagged ATAD5 (AID 651632). Further: nearly all actives have a fitted effect of over 15% in size. In short, it runs like this: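 ATAD5-luc HEK293T, 2,000 cells/well; cpd or DMSO pin-transferred; 16 hr, 37C/5% CO2; Amplite 30 min RT; luminescence.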
A short description of test [3]: qHTS assay for small molecule agonists of the p53 signaling pathway - cell viability (AID 651633; calls by dose curve;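 further: p53RE-bla HCT reporter cells with a stable beta-lactamase p53 reporter; series mostly up to about 83 µM; nearly all actives have a fitted effect of over 30% in size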). In short, it runs like this:
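p53RE-bla cells were treated with compound for 16 hours at 37 C. Cytotoxicity was then measured as CellTiter-Glo luminescence after 30 min at room temperature.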

Test [4] can be described thus: qHTS assay for small molecules that induce genotoxicity in human embryonic kidney cells expressing luciferase-tagged ATAD5 - cell viability (AID 651634; calls by dose curve; further: nearly all actives have a fitted effect of over 25% in size; further: potency means the concentration at half of the fitted maximal effect). In short, it runs like this:
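Fluorescence from CellTiter-Fluor, reporting protease activity within live cells, served as the viability read-out. HEK293T cells carrying luciferase-tagged ATAD5 had been treated with compound for 15.5 hr at 37C.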

The nature of test [5]: qHTS assay for small molecule disruptors of the mitochondrial membrane potential - cell viability (AID 720634; calls by dose curve;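 further: human HepG2 liver cancer cells; series mostly up to about 83 µM; nearly all actives have a fitted effect of over 20% in size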). The procedure, abridged:
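Cells: HepG2, 2,000/well, attached overnight. Compound 1 hr, 37 C/5% CO2. +m-MPI dye, +CellTiter-Glo 30 min RT. Readout: luminescence (ATP).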

The nature of test [6]: qHTS assay for small molecule disruptors of the mitochondrial membrane potential (AID 720635). Further: potency means the concentration at half of the fitted maximal effect. The procedure, abridged: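 HepG2 cells exposed to compound 1 hr at 37C, then Mito-MPS dye 30 min. Ratio read of aggregate (540/590 nm) versus monomer (490/535 nm) fluorescence.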
The nature of test [7]: qHTS assay to test for compound auto fluorescence at 535 nm (green) in HepG2 cells (AID 720675).
A short description of test [8]: qHTS assay to test for compound auto fluorescence at 460 nm (blue) in HEK293 cells (AID 720678). Further: potency means the concentration at half of the fitted maximal effect. In short, it runs like this:
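Measured: blue fluorescence (Ex 405/Em 460 nm) of compound-treated HEK293 cells, incubated overnight at 37C with 5% CO2 and scaled to triamterene equivalents.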

Test [9] can be described thus: qHTS assay to test for compound auto fluorescence at 590 nm (red) in HEK293 cells (AID 720679). In short, it runs like this: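 Using HEK293 cells at 2,000 per well, the screen added 23 nL of each compound after cell attachment and incubated overnight (37C, 5% CO2). The plate reader then captured red-label fluorescence, Ex/Em 540/590nm.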
A short description of test [10]: qHTS assay to test for compound auto fluorescence at 590 nm (red) in HepG2 cells (AID 720674). The procedure, abridged: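 Fluorescence at 590 nm emission following 540 nm excitation was recorded from HepG2 wells one hour after compound transfer, with DMSO-only wells as vehicle and Rose Bengal sodium equivalency as the scale.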

Where “and” joins values, the source holds several entries; their conditions need not be identical. Identical values can stand only once. Records with an inconclusive call do not appear. Calls of active or inactive are those of the source. Unless noted, the call rests on the fitted dose curve; in most records, active means well fitted curve in the direction sought with a large enough effect in the repeat runs; inconclusive means weak or mixed curves; inactive means no such curve, though single readings can be large; an effect the other way counts as inactive or inconclusive.
Tags describe the fitted curve by direction and shape or compound fluorescence and quenching.

For `CC(=O)C(C)C`, the Potency result in test [1], in [2], in test [3], in test [4], in [5] and in test [6] was “inactive” each time. Further, the Potency result in [8] was “inactive”. Further, the molecule was classed as inactive in test [7] and in test [9].

As to `CCCN(CCC)C(=O)SCC`, the Potency entry in [1], in [2], in test [3], in [4], in test [5] and in test [6] was “inactive” in each case. Moreover, the Potency result in [8] is “inactive”. The molecule was called inactive in test [10], in [7] and in [9].

For `CC(=O)OC(C)(C)C1CC=C(C)CC1` (centres undefined), the Potency entry in [1], in test [2], in test [3], in test [4], in test [5] and in test [6] was “inactive” each time. For the same molecule, the Potency result in test [8] is “inactive”. Further, the molecule was called inactive in test [10], in test [7] and in test [9].

As to `O=C(O)C1=NN(c2ccc(S(=O)(=O)O)cc2)C(=O)C1`, the Potency entry in test [1], in test [2], in test [3], in [4], in test [5] and in test [6] was “inactive” each time. For the same molecule, the Potency entry in test [8] was “inactive”. Also, the molecule was classed as inactive in test [10], in test [7] and in test [9].

For the molecule `CCc1cccc(O)c1`, the Potency result in [1], in test [2], in test [3], in test [4], in test [5] and in test [6] was “inactive” each time. Besides, the Potency result in [8] is “inactive”. Also, the molecule was called inactive in test [7] and in test [9].

As to `CC/C(C)=N/O`, the Potency result in test [1], in test [2], in [3], in test [4], in [5] and in [6] was “inactive” throughout. For the same molecule, in test [8], the Potency result was “inactive”. Moreover, the call in test [10], in [7] and in test [9] was inactive.

For `CC(=O)OC[C@H]1O[C@@](COC(C)=O)(O[C@H]2O[C@H](COC(C)=O)[C@@H](OC(C)=O)[C@H](OC(C)=O)[C@H]2OC(C)=O)[C@@H](OC(C)=O)[C@@H]1OC(C)=O`, the Potency result in test [1], in test [2], in [3], in test [4], in test [5] and in test [6] was “inactive” in each case. Also, in [8], the Potency result is “inactive”. Further, the result in test [7] and in test [9] was inactive.

For the molecule `O=C1OC(=O)c2c(Cl)c(Cl)c(Cl)c(Cl)c21`, the Potency result in test [1], in test [2], in [3], in [4], in test [5] and in [6] was “inactive” in each case. The Potency result in test [8] was “inactive”. The result in test [10], in [7] and in [9] was inactive.

As to `CC(C)(CO)CO`, the Potency result in [1], in test [2], in [3], in test [4], in test [5] and in test [8] was “inactive” throughout. For the same molecule, the molecule was classed as inactive in test [10], in test [7] and in test [9].

Regarding `O=C(c1ccccc1)c1ccc(O)c(O)c1O`, the Potency entry in [1], in test [2], in [3], in test [5] and in test [8] was “inactive” throughout. Also, in test [6], the Potency is 48.6 µM (active). The molecule was called inactive in test [10], in test [7] and in test [9].

As for `Cc1nnc(NS(=O)(=O)c2ccc(N)cc2)s1`, the Potency entry in [1], in test [2], in [3], in test [5], in [6] and in [8] was “inactive” throughout. Further, the call in test [10], in test [7] and in [9] was inactive.

Regarding `CCCCCNCCCCC`, the Potency entry in test [1], in test [2], in test [3], in test [4], in test [5] and in [6] was “inactive” in each case. In addition, in test [8], the Potency result was “inactive”. In addition, the result in test [10], in [7] and in test [9] was inactive.

Turning to `O=[N+]([O-])c1cc(C(F)(F)F)ccc1Cl`, the Potency result in test [1], in test [2], in test [3], in [4], in [5] and in test [6] was “inactive” each time. The Potency entry in test [8] was “inactive”. Besides, the molecule was called inactive in test [7] and in test [9].

With `CCOC(=O)CC(=O)OCC`, the Potency entry in test [1], in test [2], in [3], in test [4], in test [5] and in test [6] was “inactive” in each case. For the same molecule, the Potency entry in test [8] is “inactive”. Further, the molecule was called inactive in test [10], in test [7] and in test [9].

On to `O=[N+]([O-])c1ccccc1C(F)(F)F`, for which the Potency entry in test [1], in test [2], in test [3], in [4], in test [5] and in test [6] was “inactive” each time. In addition, the Potency entry in test [8] is “inactive”. The result in test [10], in test [7] and in [9] was inactive.

`COc1c2ccoc2cc2oc(=O)ccc12`: the Potency result in test [1], in test [2], in test [3], in [5], in test [6] and in [8] was “inactive” each time. The outcome in test [10], in test [7] and in test [9] was inactive.

Consider `OC1CCCCC1`, for which the Potency result in [1], in [2], in test [3], in test [4] and in test [8] was “inactive” each time. Besides, the result in [10], in [7] and in test [9] was inactive.

For the molecule `O=c1c(O)c(-c2ccc(O)c(O)c2)oc2cc(O)cc(O)c12`, the Potency in test [1] was 49 µM (active); in test [4] it was 54.5 µM (active). Moreover, the Potency entry in test [2], in test [3], in test [5] and in [8] was “inactive” each time. For the same molecule, the result in [7] and in [9] was inactive.

Turning to `Cc1cc(CC(=O)O)n(C)c1C(=O)c1ccc(Cl)cc1`, the Potency entry in test [1], in test [2], in test [3], in test [4], in [5] and in test [6] was “inactive” throughout. The Potency result in test [8] was “inactive”. The molecule was called inactive in test [10], in test [7] and in [9].

On to `CC(C)=CCC/C(C)=C/C=O`, for which the Potency result in test [1], in [2], in test [3], in test [4], in test [5] and in test [6] was “inactive” throughout. Also, the Potency result in test [8] was “inactive”. The molecule was classed as inactive in test [7] and in test [9].

For `CC/C=C(\C(=O)N[C@@H]1C(=O)N2C(C(=O)OCOC(=O)C(C)(C)C)=C(COC(N)=O)CS[C@H]12)c1csc(N)n1`, the Potency entry in [1], in test [2], in test [3], in test [4], in test [5] and in test [6] was “inactive” throughout. The Potency result in test [8] is “inactive”. In addition, the molecule was called inactive in test [10], in test [7] and in test [9].

Take `COCN(COC)c1nc(N(COC)COC)nc(N(COC)COC)n1`: the Potency result in [1], in test [2], in [3], in [4], in test [5] and in test [6] was “inactive” in each case. Moreover, the Potency entry in test [8] was “inactive”. Besides, the outcome in test [10], in [7] and in test [9] was inactive.

For the molecule `NC(=O)c1ncn([C@@H]2O[C@H](CO)[C@@H](O)[C@H]2O)n1`, the Potency in test [1] was 13.3 µM (active) and 64.4 µM (active). Besides, the Potency result in [2], in test [3], in [5], in test [6] and in test [8] was “inactive” throughout. The molecule was classed as inactive in test [10], in [7] and in [9].

As for `Cc1ccc(Cl)cc1`, the Potency entry in [1], in test [2], in [3], in [4], in test [5] and in [6] was “inactive” throughout. For the same molecule, the Potency entry in test [8] was “inactive”. Also, the outcome in test [10], in [7] and in [9] was inactive.

Turning to `N#CCC(=O)O`, the Potency result in test [1], in test [2], in test [3], in [4] and in test [8] was “inactive” throughout. Besides, the outcome in test [10], in test [7] and in [9] was inactive.

As to `Nc1nc(N)c2nc(-c3ccccc3)c(N)nc2n1`, the Potency was 26.6 µM (active) and 15.5 µM (active) and 34.4 µM (active) in [1]; 14.1 µM [fluorescent] (active) and 31.6 µM [fluorescent] (active) and 35.5 µM [fluorescent] (active) in test [8]. Besides, the Potency entry in test [2], in test [3], in test [4], in [5] and in test [6] was “inactive” throughout. In addition, the molecule was classed as inactive in test [10], in [7] and in test [9].
